# Apoferritin bind: qHTS Assay for Identification of Novel General Anesthetics; 350,000 tested, 0.074% active; apoferritin/1-aminoanthracene competitive binding, fluorescence; Potency, µM (doses to about 77.5 µM), inactives show top-dose activity change, negative = displacement, most hits filed as inhibitors; AID 485281, 2010; note: potency is the fitted concentration of half-maximal effect; % is set by controls: 0 for no effect and ±100 for the full control effect; nearly all actives have a fitted effect of over 20% in size
#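 Concentration-response curves derived by four-parameter Hill fitting of normalized fluorescence, where compounds displaced 1-AMA from 10 uM horse apoferritin following a brief 10 min room-temperature incubation; propofol titration acted as positive control.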
# miR-21 reporter: qHTS Assay for Modulators of miRNAs and/orActivators of miR-21; HeLa miR-21 FLuc reporter, luciferase, 48 h; Potency, µM (titrated, usually from 38.3 µM), without a hit: at the highest dose activity change, positive = activation, actives largely listed as activators; 340,000 tested, under 10 active;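 note: % of control where 0% means no effect; miR-21 action dims this reporter so a rising signal means less miR-21 action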
#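 Compounds were titrated across several concentrations (up to approximately 40 uM) and incubated 48 hours with HeLa miR-21-FLuc reporter cells (miR-21 target sequence downstream of FLuc, endogenous miR-21). Readout was firefly luciferase luminescence after lytic detection reagent.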
# rTrxR1 inhibitor: qHTS Assay for Inhibitors of Mammalian Selenoprotein Thioredoxin Reductase 1 (TrxR1): qHTS; 390,000 tested, 1% active; Potency, µM (titrated, usually from 114 µM), without a hit: at the highest dose activity change, negative = inhibition, actives largely listed as inhibitors; recombinant rTrxR1, NADPH fluorescence consumption, selenite substrate; Thioredoxin reductase 1, cytoplasmic (Rattus norvegicus), O89049; AID 588453, 2011; note: potency is the fitted concentration of half-maximal effect; % is set by controls: 0 for no effect and ±100 for the full control effect; nearly all actives have a fitted effect of over 65% in size
#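 Rat TrxR1 (90 nM in the dispensed reagent) was pre-reduced with 400 uM NADPH for 5 min at room temperature, then incubated with compound for 15 min. After 400 uM selenite was added, NADPH fluorescence (Ex 340/Em 450 nm) was followed for 8 min.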
# TrxR1 substrate: qHTS Assay for Substrates of Mammalian Selenoprotein Thioredoxin Reductase 1 (TrxR1): qHTS; Thioredoxin reductase 1, cytoplasmic (Rattus norvegicus), O89049; purified TrxR1 substrate turnover, NADPH consumption readout; Potency, µM (titrated, usually from 114 µM), inactives show top-dose activity change, negative = substrate turnover; 390,000 tested, 0.01% active; note: potency is the fitted concentration of half-maximal effect; % is set by controls: 0 for no effect and ±100 for the full control effect; nearly all actives have a fitted effect of over 50% in size
#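 Rat TrxR1, dispensed at 90 nM, was prereduced with 400 uM NADPH (final) for 5 min at ~22 deg C, then incubated with compound 15 min before 400 uM selenite. A first-read NADPH fluorescence drop versus no-compound background flagged substrates.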
# ClpP mod: qHTS Assay for Activators of ClpP; ATP-dependent Clp protease proteolytic subunit (Bacillus subtilis (strain 168)), P80244; purified B. subtilis ClpP, FRET peptide cleavage, 20 min; Potency, µM (doses to about 57.5 µM), without a hit: at the top dose activity change, negative = active; 340,000 tested, 1.9% active; active = well fitted falling curve with a large enough effect; inconclusive = small, poorly fitted or top-dose-only effect; inactive = no such curve, though single readings can be large or run the other way; note: potency is the fitted concentration of half-maximal effect; the source files actives as falling curves though it sought activators and does not explain the sign; nearly all actives have a fitted effect of over 65% in size
#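 FRET quenching reversal measured ClpP activation: 10 microg/mL B. subtilis ClpP at pH 8 with the FRET-FV decapeptide, read at 430 nm after 320 nm excitation. The 20-min minus 0-min signal was scaled between DMSO/no-enzyme wells and ADEP (5.8 microM final).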
# * marks the source's active call; other numbers are inactive results; ? = inconclusive; / = not tested or not shown; [ ] = remark or other dose. The list is not random: actives were taken first. Their share in the collection is about 2.5%. Unless noted, calls come from the whole dose curve; as a rule, active = well fitted curve in the direction sought with a large enough effect; inconclusive = small, poorly fitted or top-dose-only effect, or another doubt; inactive = no such curve, though single readings can be large; an effect the other way counts as inactive or inconclusive.
SMILES,Apoferritin bind,miR-21 reporter,rTrxR1 inhibitor,TrxR1 substrate,ClpP mod
Cc1oc(-c2ccc(Cl)cc2)nc1CS(=O)CC(=O)NC1CCCCCC1 (configuration not stated),?,-1%,?,-3%,-19%
CCCc1ccc(-c2cc(C(=O)NCCc3ccc(S(N)(=O)=O)cc3)c3ccccc3n2)cc1,?,-22%,11%,13%,32µM*
CCOc1cc(CNc2ccc(O)cc2)cc(Br)c1OCc1ccccc1,?,14%,-1%,-3%,-45%
CCCCOc1ccccc1C1C(C(=O)OC)=CN(CC)C=C1C(=O)OC,699%,-2%,58%[57.1 µM],288%[57.1 µM],14µM*
CCCn1c(N)c(C(=S)NC(=O)C2CC2)c(=O)n(C)c1=O,-12%,-4%,?,-14%,-4%
CCOc1ccccc1NC(=O)c1nc(S(=O)(=O)Cc2ccccc2F)ncc1Cl,/,/,?,10%,?
COc1ccc(OC)c(S(=O)(=O)N2Cc3ccccc3CC2C(=O)Nc2ccc(C(C)=O)cc2)c1 (configuration not stated),-8%,-15%,35%,12%,-2%
CC(=O)c1cccc(NC(=O)CCc2c(C)nc3c(-c4ccc(F)cc4)c(C)nn3c2C)c1,-9%,5%,14%,2%,-2%
O=C(Nc1ccc2nc(SCC(=O)N3CCCc4ccccc43)sc2c1)c1ccccc1,4%,26%,42%,9%,14µM*
O=C(COC(=O)Cn1cc(C(F)(F)F)ccc1=O)Nc1ccc(Br)cc1F,/,/,9%,1%,25µM*
Cc1nn(CC(=O)Nc2ccc(C(C)C)cc2)c(=O)c2c(C)n(-c3ccc(Cl)cc3)nc12,-18%,3%,24%[57.1 µM],0%[57.1 µM],3%
CCN(CC)CCOC(=O)/C=C/c1ccccc1,9%,2%,13%,-2%,0%
CCc1cc2c(=O)c(-c3cnn(-c4ccccc4)c3)coc2c(CN2CCOCC2)c1O,-17%,-18%,9%[57.1 µM],13%[57.1 µM],?
COc1cccc(C2C(=O)N(C3CCCCC3)CC(=O)N2Cc2ccc(Cl)cc2)c1 (configuration not stated),4%,1%,12%[57.1 µM],1%[57.1 µM],2%
COc1ccc(N2CCN(C3C(=O)c4ccccc4N3C(C)=O)CC2)cc1 (configuration not stated),-8%,2%,5%[57.1 µM],-1%[57.1 µM],-8%
Cc1ccc(C(=O)O)cc1NC(=S)NC(=O)c1ccc(-c2ccccc2)cc1,-20%,-36%,40µM*,1%,/
COc1ccc(-c2ccc(=O)n(CC(=O)NCc3ccco3)n2)cc1,?,-10%,?,1%,25µM*
Cc1ccc(C)c(CN2C(=O)c3ccccc3S(=O)(=O)c3ccc(C(=O)N4CCN(c5ccccn5)CC4)cc32)c1,-13%,19%,5%,-4%,-6%
Cc1ccc(NC(=O)c2cc(S(=O)(=O)N3CCc4ccccc43)cn2C)c(Cl)c1,59%,0%,11%,12%,?
Cc1cc(C(=O)N/N=C/c2ccco2)n[nH]1,-3%,-25%,-5%[57.1 µM],-4%[57.1 µM],/
O=C(NCc1ccccc1)c1nc(S(=O)(=O)Cc2ccc(F)cc2)ncc1Cl,-20%,?,3.5µM*,-1%,-8%
Oc1ccc(NCc2ccccc2OCc2ccc(Cl)cc2)cc1,?,16%,79µM*,-18%,1%
CCCN(C(=O)c1cc2c(s1)-c1ccccc1SC2)c1ccccc1F,25%,22%,55%,33%,32µM*
Cc1nc2sc(C(=O)N(C)c3ccccc3)c(NC(=O)c3ccccc3Cl)c2c(C)c1C,?,6%,2%,11%[11.4 µM],0%
Cc1ccc(N(CC(=O)Nc2cc(C)ccc2C)S(=O)(=O)c2c(C)noc2C)cc1,-11%,18%,16%,-4%,-2%
SMILES,Apoferritin bind,miR-21 reporter,rTrxR1 inhibitor,TrxR1 substrate,ClpP mod
COc1ccc(-c2ccc(CCC(=O)O)n2CC(=O)Nc2cccc(Cl)c2C)cc1,-11%,4%,-10%,5%,-6%
c1ccc(-c2noc(-c3cccnc3)n2)cc1,-14%,-39%,29%,9%,-2%
CC(=O)c1cccc(NC(=S)NC(=O)c2ccccc2)c1,-9%,-45%,35µM*,0%,2%
O=C(CCc1ccccc1)N(Cc1cccnc1)c1nc2c(F)cc(F)cc2s1,52%,-4%,24%[57.1 µM],-2%[57.1 µM],-2%
Cc1ccc(OCC(=O)Nc2ccc3nc(SCC(=O)Nc4ccc(C)cc4C)sc3c2)cc1,4%,-4%,27%,0%,-3%
CCOc1ccccc1NC(=O)Nc1ccc2c(c1)OCO2,-4%,-27%,7%,0%,0%
Cc1oc2ncnc(N)c2c1C,-7%,-15%,-7%,-5%,-10%
Cc1cccc(CSc2ncc(Cl)c(C(=O)Nc3nnc(C)s3)n2)c1,14µM*,-1%,-10%,-10%,0%
N#CCCn1cc(C=C(C#N)C#N)c(-c2ccc(-c3ccccc3)cc2)n1,-10%,-27%,79µM*,16%,-13%
Cc1cc(Sc2nnc(N)s2)c2ccccc2n1,12%,?,8.9µM*,3%,1%
CCOc1ccc(CNC(=O)c2cccc(NC(=O)N3CCSc4ncccc43)c2)cc1OC,2%,25%,17%,4%,-30%
CC1CCCCC1NC(=O)CN1CCN(S(=O)(=O)c2ccc(Br)s2)CC1 (configuration not stated),/,/,-1%,-2%,14µM*
Cc1cc(C(=O)CCl)c(C)n1-c1c(C)n(C)n(-c2ccccc2)c1=O,-4%,26%,8.9µM*,-1%[57.1 µM],/
CN(C)CCCNc1nccc(N2CCN(C)CC2)n1,/,/,-6%,-2%,-2%
Cc1ccc(Nc2nc(-c3c(C)nc4ncccn34)cs2)cc1,-15%,16%,-12%,-11%,-28%
CCc1cccc(NC(=O)c2ccc(CNS(=O)(=O)c3ccc4c(c3)C(C)(C)C(=O)N4C)cc2)c1,-22%,?,20%,8%,-4%
CC(/C=C/c1ccco1)=N/NC(=O)Cc1cccs1,-12%,-18%,40µM*,-13%,-4%
CCOc1ccc(-n2nc(CO)c(C(=O)NCc3ccc(Cl)cc3)n2)cc1,-11%,-3%,4%,29%,7.1µM*
Cc1ccc(NC(=O)C(=O)NCC(c2cccnc2)N2CCN(Cc3ccccc3)CC2)cc1F (configuration not stated),-5%,-1%,-23%,-1%,-9%
COc1ccc(C(=O)Nc2ccc3nc(SCC(=O)N4CCCc5ccccc54)sc3c2)cc1,58%,-5%,34%,8%,?

# Screening results as filed in PubChem BioAssay.
